# Reference: PubChem BioAssay
# Calls of active or inactive are those of the source. Rule as the data show it: active = inhibition above about 31%; inactive = the rest.
# Experiment: MRP1 drug-resistance reversers in H69AR cells – cell-based, doxorubicin co-treatment, pilot screen (AID 601)
# Conditions: H69AR cells, CellTiter-Glo, 72 h; compound alone cytotoxicity; at 10 µM
row,Compound,viability
1,O=C(Nc1cccc2ccccc12)N1CCOCC1,90.5%
2,O=C1C(Cl)=C(N2CCCCC2)C(=O)N1c1ccccc1Cl,81.8%
3,CCC1(c2ccc(F)cc2)NC(=O)N(CC(=O)c2ccc[nH]2)C1=O (stereo not given),96.6%
4,Nn1c(SCC(=O)Nc2ccc(F)cc2)nnc1-c1cccnc1,103%
5,CC1=C(C(N)=O)C(c2cccnc2)n2nc(SCc3ccccc3Cl)nc2N1 (stereo not given),98.7%
6,COc1cc2c(cc1OC)C(c1cccnc1)CC(=O)N2 (stereo not given),97.4%
7,CC(=O)c1cccc(NC(=O)c2ccc(NS(C)(=O)=O)cc2)c1,83.6%
8,CCC(C)(C)n1nnnc1C(c1ccc(OC)c(OC)c1)N1CCN(c2ccc(F)cc2)CC1 (stereo not given),85.8%
9,Cc1cccc(C)c1NC(=O)CS(=O)CC(=O)NC1CCCc2ccccc21 (stereo not given),88.7%
10,COc1ccccc1-c1cn[nH]c(=S)n1,96.1%
11,COc1ccc(S(=O)(=O)N2CCOCC2)cc1C(=O)Nc1cc(C)on1,93.9%
12,Cc1cc(C(=O)OCCO)c(C#N)c(N)n1,92.1%
13,CCOC(=O)c1nnc(-c2ccccc2)o1,88.1%
14,COCC(=O)Nc1sc2c(c1C(=O)OC)C(C(=O)OC)CC2 (stereo not given),101%
15,Cc1oc(-c2ccc(Cl)cc2)nc1CS(=O)CC(=O)NCCCN(C)C1CCCCC1 (stereo not given),87.1%
16,Cn1c(=O)c(-c2ccccc2)nn2c3ccccc3nc12,90.8%
17,CCN1CCN(c2ncnc3c2oc2nc(C)c4c(c23)CC(C)(C)OC4)CC1,97%
18,CCn1c(=O)cc(SCC(=O)Nc2cccnc2)c2ccccc21,104%
19,COCCCNS(=O)(=O)c1ccc2c(c1)CCN2C(C)=O,87.1%
20,CCN(CC)S(=O)(=O)c1ccc(Cl)c(C(=O)OC)c1,95.7%

# Experiment: yeast transport mutant growth inhibition pilot in 384-well plates, post-Golgi transport modulator project (AID 636)
# Conditions: absorbance 615 nm, about 18 h, stronger effect = higher value
row,Compound,inhibition
1,O=C(NCCO)c1scc2c1OCCO2,-5.73% (inactive)
2,CN(c1ccccc1)S(=O)(=O)c1ccc(C(=O)OCC(=O)NCc2ccco2)cc1,2.03% (inactive)
3,Clc1ccc(SCCn2ccnc2)cc1,-6.22% (inactive)
4,CC(C)(CO)NC(=O)CCCOc1ccc(Cl)cc1Cl,-0.26% (inactive)
5,Cc1ccccc1NC(=O)CSc1nc(N)c(C#N)c(-c2cccs2)c1C#N,-9.32% (inactive)
6,CCN(CC)C(=O)CSc1nc2ccc(NC(=O)CSc3nccn3C)cc2s1,-4.47% (inactive)
7,Cc1cc(Oc2ccccc2)nc(-c2ccccc2)n1,-1.17% (inactive)
8,COc1ccc(S(=O)(=O)CCC(=O)O)cc1,-4.05% (inactive)
9,O=C(Nc1ccc(OC(=O)c2ccco2)cc1)c1ccco1,-5.73% (inactive)
10,CCCc1nnc(SCC(=O)N2CCOCC2)n1Cc1ccco1,-4.67% (inactive)
11,Cc1ccc(S(=O)(=O)N2CCC(C(=O)N3CCC[C@H]3C(=O)NCc3ccccc3)CC2)cc1,-4.81% (inactive)
12,C=C(C)Cn1c(N2CCN(CC)CC2)nc2c1c(=O)[nH]c(=O)n2C,-1.07% (inactive)
13,Cc1cc2oc(=O)cc(CN3CCN(Cc4ccc5c(c4)OCO5)CC3)c2cc1C,-5.73% (inactive)
14,Cn1c(=O)c(C(=O)Nc2cccnc2)c(O)c2ccccc21,-3.65% (inactive)
15,C=Cn1c(C(=O)O)cc(CC)c1-c1ccccc1,-4.4% (inactive)
16,COc1ccccc1N1C(=O)CC(Sc2nc(C)cc(C)n2)C1=O (stereo not given),-5.84% (inactive)
17,COc1cccc(NC(=O)NC2(C(F)(F)F)Oc3ccccc3O2)c1,-5.07% (inactive)
18,CCOC(=O)Nc1ccc2c(c1)N(C(=O)CN(CC)CC)c1ccccc1C=C2,-4.61% (inactive)
19,O=C1C(Cl)=C(N2CCOCC2)C(=O)N1CCc1ccccc1,-6.27% (inactive)
20,CCN(CCCNC(=O)CCNC(=O)Cn1ccc2ccccc2c1=O)c1ccccc1,-5.47% (inactive)

row,Compound,inhibition
1,O=C(Nc1cccc2ccccc12)N1CCOCC1,-2.95% (inactive)
2,O=C1C(Cl)=C(N2CCCCC2)C(=O)N1c1ccccc1Cl,-2.6% (inactive)
3,CCC1(c2ccc(F)cc2)NC(=O)N(CC(=O)c2ccc[nH]2)C1=O (stereo not given),-2.08% (inactive)
4,Nn1c(SCC(=O)Nc2ccc(F)cc2)nnc1-c1cccnc1,-0.26% (inactive)
5,CC1=C(C(N)=O)C(c2cccnc2)n2nc(SCc3ccccc3Cl)nc2N1 (stereo not given),-9.05% (inactive)
6,COc1cc2c(cc1OC)C(c1cccnc1)CC(=O)N2 (stereo not given),-1.73% (inactive)
7,CC(=O)c1cccc(NC(=O)c2ccc(NS(C)(=O)=O)cc2)c1,-3.95% (inactive)
8,CCC(C)(C)n1nnnc1C(c1ccc(OC)c(OC)c1)N1CCN(c2ccc(F)cc2)CC1 (stereo not given),-1.95% (inactive)
9,Cc1cccc(C)c1NC(=O)CS(=O)CC(=O)NC1CCCc2ccccc21 (stereo not given),-6.8% (inactive)
10,COc1ccccc1-c1cn[nH]c(=S)n1,1.07% (inactive)
11,COc1ccc(S(=O)(=O)N2CCOCC2)cc1C(=O)Nc1cc(C)on1,-3.42% (inactive)
12,Cc1cc(C(=O)OCCO)c(C#N)c(N)n1,-3.87% (inactive)
13,CCOC(=O)c1nnc(-c2ccccc2)o1,-1.56% (inactive)
14,COCC(=O)Nc1sc2c(c1C(=O)OC)C(C(=O)OC)CC2 (stereo not given),3.16% (inactive)
15,Cc1oc(-c2ccc(Cl)cc2)nc1CS(=O)CC(=O)NCCCN(C)C1CCCCC1 (stereo not given),-2.99% (inactive)
16,Cn1c(=O)c(-c2ccccc2)nn2c3ccccc3nc12,-7.03% (inactive)
17,CCN1CCN(c2ncnc3c2oc2nc(C)c4c(c23)CC(C)(C)OC4)CC1,-0.78% (inactive)
18,CCn1c(=O)cc(SCC(=O)Nc2cccnc2)c2ccccc21,-1.32% (inactive)
19,COCCCNS(=O)(=O)c1ccc2c(c1)CCN2C(C)=O,-0.13% (inactive)
20,CCN(CC)S(=O)(=O)c1ccc(Cl)c(C(=O)OC)c1,-1.87% (inactive)
